{"source": "PubChem BioAssay AID1631", "about": "(National Center for Advancing Translational Sciences (NCATS), 2009)", "note": "Hit rate of the full screen: of about 260,000 compounds, about 890 (0.34%) were called active. Inconclusive results (about 1%) are left out. The entries come from a sample that favours actives as a whole. Entries that show only a call come without a potency. Unmarked numbers belong to inactive results. Calls follow the shape of the dose curve; as a rule, active = well fitted activation curve with a large enough effect; inconclusive = small, poorly fitted or top-dose-only effect; inactive = no such curve, though single readings can be large or run the other way. Potency is read from the fitted curve at half-maximal effect.", "data": [{"target": "Pyruvate kinase PKM (Homo sapiens) (UniProt P14618)", "sequence (P14618 whole entry, looked up, canonical isoform)": "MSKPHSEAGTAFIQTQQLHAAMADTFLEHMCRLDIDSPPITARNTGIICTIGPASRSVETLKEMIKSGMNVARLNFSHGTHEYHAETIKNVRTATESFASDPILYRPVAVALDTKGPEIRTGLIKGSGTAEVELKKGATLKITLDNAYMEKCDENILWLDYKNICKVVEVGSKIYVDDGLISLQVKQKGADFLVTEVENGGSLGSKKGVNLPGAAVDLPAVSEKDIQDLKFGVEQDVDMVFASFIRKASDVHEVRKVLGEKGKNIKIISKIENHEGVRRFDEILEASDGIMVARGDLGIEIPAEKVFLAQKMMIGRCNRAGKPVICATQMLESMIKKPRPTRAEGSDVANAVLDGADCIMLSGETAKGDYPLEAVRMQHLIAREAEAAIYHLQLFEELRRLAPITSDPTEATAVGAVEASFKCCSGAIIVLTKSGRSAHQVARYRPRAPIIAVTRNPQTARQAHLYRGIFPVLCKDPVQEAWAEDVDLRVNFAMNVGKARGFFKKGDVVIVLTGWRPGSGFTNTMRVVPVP", "experiment": "qHTS Assay for Activators of Human Muscle isoform 2 Pyruvate Kinase; also: nearly all actives have a fitted effect of over 55% in size", "conditions": "purified PKM2, Kinase-Glo ATP luminescence; Potency: activation; series mostly up to 57.5 µM", "summary_of_the_method": "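Kinase-Glo luminescence reports ATP generated from ADP (0.1 mM) and PEP (0.5 mM) by purified hPK-M2 after 1 h at room temperature, pH 7.2 imidazole buffer; intermediate enzyme activity allows detecting inhibitors and activators.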", "values": [{"smiles": "CCn1cc(CN2CCC(C(=O)Nc3cccc(-c4cccc(Cl)c4)c3)CC2)c(C)n1", "Potency": "inactive"}, {"smiles": "CC1CCCCC1NC(=O)CCS(=O)(=O)c1ccc2c(c1)NC(=O)CO2", "note": "(configuration not stated)", "activation": "0.549% [at 0.46 µM, 0% is enzyme alone, no compound]"}, {"smiles": "Cc1cc(C)c(SCCc2ccncc2)c(C)c1", "Potency": "inactive"}, {"smiles": "COc1ccc(-c2nn(-c3ccccc3)cc2/C=C2/SC(=S)N(CCCC(=O)O)C2=O)c(C)c1", "activation": "-3.19% [at 11.5 µM, 0% is enzyme alone, no compound]"}, {"smiles": "CN(CC1CCCO1)S(=O)(=O)c1ccc(C(=O)Nc2ccc([N+](=O)[O-])cc2)cc1", "note": "(configuration not stated)", "Potency": "inactive"}, {"smiles": "COc1ccc(N2CCN(S(=O)(=O)CCNC(=O)C34CC5CC(CC(C5)C3)C4)CC2)cc1", "Potency": "inactive"}, {"smiles": "CCOc1cc(-c2cc(-c3ccc(NC(C)=O)cc3)nc(N)c2C#N)ccc1O", "Potency": "inactive"}, {"smiles": "C/C=C(/C)C(=O)Nc1cccc(C2=NOC3(C2)C[C@@H](C(N)=O)N(C(=O)C2(C)CC2)C3)c1", "note": "(some centres not stated)", "Potency": "inactive"}, {"smiles": "CCN(C(=O)C1CCCN(c2nc(-c3ccc(OC)cc3)no2)C1)c1ccc(OC)cc1", "note": "(configuration not stated)", "Potency": "inactive"}, {"smiles": "COc1ccc(N(C(=O)c2snc(C(N)=O)c2N)C(C(=O)NC2CCCC2)c2ccc(C)o2)c(OC)c1", "note": "(configuration not stated)", "Potency": "inactive"}, {"smiles": "CC(C)C(C)NC(=O)COc1nc2ccccc2nc1N(C)C1CCCCC1", "note": "(configuration not stated)", "Potency": "inactive"}, {"smiles": "O=C(NCC(=O)N1CCN(c2ncc(C(F)(F)F)cc2Cl)CC1)c1ccc(Br)o1", "Potency": "inactive"}, {"smiles": "O=C(Cc1ccc(Cl)c(Cl)c1)Nc1ccc(SC(F)F)cc1", "Potency": "inactive"}, {"smiles": "COc1cc(/C=N/Nc2nc3ccccc3s2)ccc1O", "Potency": "inactive"}, {"smiles": "O=c1cc(CO)oc(C(Nc2cccc(C(F)(F)F)c2)c2ccccn2)c1O", "note": "(configuration not stated)", "Potency": "25.1 µM (active)"}, {"smiles": "Cc1ccccc1C(=O)N1CCN(c2ccc(NC(=O)c3cccs3)cc2)CC1", "Potency": "inactive"}, {"smiles": "CC/C=C/C(=O)N1CC2(CC(c3cccc(NC(=O)CC)c3)=NO2)C[C@H]1C(N)=O", "note": "(some centres not stated)", "Potency": "inactive"}, {"smiles": "CCOC(=O)c1cccc(NC(=O)C2CCN(c3ncnc4c3nc3n4CCCCC3)CC2)c1", "activation": "0.194% [at 0.46 µM, 0% is enzyme alone, no compound]"}, {"smiles": "COc1ccccc1N1CCN(C(=O)CCS(=O)(=O)c2ccc3c(c2)NC(=O)C(C)S3)CC1", "note": "(configuration not stated)", "Potency": "inactive"}, {"smiles": "Nc1cccc(S(=O)(=O)Nc2ccc(SC(F)F)cc2)c1", "Potency": "14.1 µM (active)"}, {"smiles": "Cc1c(C=O)c2ccccc2n1CCOc1ccccc1", "Potency": "inactive"}, {"smiles": "Cc1ccc(S(=O)(=O)c2c(N)n(C)c3nc4ccccc4nc23)cc1", "Potency": "12.6 µM (active)"}, {"smiles": "CCCCC(=O)Nc1ccccc1N1CCN(c2ccc(F)cc2)CC1", "activation": "-1.04% [at 11.5 µM, 0% is enzyme alone, no compound]"}, {"smiles": "O=C(Nc1nnc(C2=COCCO2)o1)c1ccc([N+](=O)[O-])s1", "Potency": "inactive"}, {"smiles": "CC(C)NS(=O)(=O)c1ccc(OCC(=O)NC2CCCCCC2)cc1", "Potency": "inactive"}, {"smiles": "COc1cccc(CC(=O)Nc2nc(-c3ccc(OC)c(OC)c3)cs2)c1", "Potency": "inactive"}, {"smiles": "CCCNC(=O)c1ccc(N2CCC3(CC2)CC(c2ccc(Cl)cc2)=NO3)c([N+](=O)[O-])c1", "Potency": "inactive"}, {"smiles": "CCOC(=O)c1csc(CCNC(=O)c2oc3c(Cl)cc(C)cc3c2C)n1", "Potency": "inactive"}, {"smiles": "CCC(C)C(=O)Nc1ccccc1N1CCN(c2ccc(F)cc2)CC1", "note": "(configuration not stated)", "Potency": "inactive"}, {"smiles": "CSc1ccc(S(=O)(=O)Nc2cccc(F)c2)cc1", "Potency": "inactive"}, {"smiles": "CCN1C(=S)N[C@@H](CCc2ccccc2)[C@H](C(=O)OC)[C@H]1C", "Potency": "inactive"}, {"smiles": "CCOc1cc(/C=C(\\C#N)c2nc(-c3cccs3)c(NC(C)=O)s2)ccc1O", "Potency": "inactive"}]}]}
